Experimental data as given in the supplement of paper PMC6555819.

Assays:
Assay in all cases: PBM binding z-score (relative to random genomic background probes); higher = stronger binding; sequences stand for … in GC…GCGATTGACAGCGTAGAATGAAGG
[1] = tested on: FXR:RXRa (NR concentration 270 nM, RXRa partner concentration 90 nM)
Procedure, shortened: (§1)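 Custom Agilent 4×180K protein-binding microarrays carried double-stranded probes, each with a 34-nt variable region. These regions held direct-repeat seeds, single-nucleotide variants, half-site ablations and random human genomic background sequences. Ligand-free nuclear receptor dimers were incubated on the arrays for 1 h, antibodies against each partner (one per run) detected binding, and scanned fluorescence was regression-normalized. Binding z-scores take the random background probes as reference.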

[2] = tested on: LXRa:RXRa (NR concentration 270 nM, RXRa partner concentration 90 nM)
Procedure, shortened: as §1

[3] = tested on: LXRa homodimer (NR concentration 270 nM)
Procedure, shortened: as §1

[4] = tested on: LXRb:RXRa (NR concentration 270 nM, RXRa partner concentration 90 nM)
Procedure, shortened: as §1

[5] = tested on: LXRb homodimer (NR concentration 270 nM)
Procedure, shortened: as §1

[6] = tested on: PPARa:RXRa (NR concentration 270 nM, RXRa partner concentration 90 nM)
Procedure, shortened: as §1

[7] = tested on: PPARg:RXRa (NR concentration 180 nM, RXRa partner concentration 90 nM)
Procedure, shortened: as §1

[8] = tested on: PPARg:RXRa 270nM:90nM, anti-RXR (NR concentration 270 nM, RXRa partner concentration 90 nM)
Procedure, shortened: as §1

[9] = tested on: PPARg:RXRa 30nM:10nM, anti-RXR (NR concentration 30 nM, RXRa partner concentration 10 nM)
Procedure, shortened: as §1

[10] = tested on: PPARg:RXRa 90nM:30nM, anti-RXR (NR concentration 90 nM, RXRa partner concentration 30 nM)
Procedure, shortened: as §1

[11] = tested on: PPARg:RXRa DBDmut IVT, anti-RXR (DBD mutation: RXRa K156A/R161A, NR concentration 270 nM, RXRa partner concentration 90 nM)
Procedure, shortened: as §1

[12] = tested on: PPARg:RXRa IVT, anti-PPARg (NR concentration 270 nM, RXRa partner concentration 90 nM)
Procedure, shortened: as §1

[13] = tested on: PPARg DBDmut:RXRa IVT, anti-PPARg (DBD mutation: PPARg1 K132A/R137A, NR concentration 270 nM, RXRa partner concentration 90 nM)
Procedure, shortened: as §1

[14] = tested on: PPARg DBDmut IVT, anti-PPARg (DBD mutation: PPARg1 K132A/R137A, NR concentration 270 nM)
Procedure, shortened: as §1

[15] = tested on: PPARg homodimer (NR concentration 180 nM)
Procedure, shortened: as §1

[16] = tested on: PXR:RXRa (NR concentration 270 nM, RXRa partner concentration 90 nM)
Procedure, shortened: as §1

[17] = tested on: PXR homodimer (NR concentration 270 nM)
Procedure, shortened: as §1

[18] = tested on: RARa:RXR (NR concentration 270 nM, RXRa partner concentration 90 nM)
Procedure, shortened: as §1

[19] = tested on: RARa homodimer (NR concentration 270 nM)
Procedure, shortened: as §1

[20] = tested on: RARb:RXRa (NR concentration 270 nM, RXRa partner concentration 90 nM)
Procedure, shortened: as §1

| Sequence | PBM binding z-score [1] | PBM binding z-score [2] | PBM binding z-score [3] | PBM binding z-score [4] | PBM binding z-score [5] | PBM binding z-score [6] | PBM binding z-score [7] | PBM binding z-score [8] | PBM binding z-score [9] | PBM binding z-score [10] | PBM binding z-score [11] | PBM binding z-score [12] | PBM binding z-score [13] | PBM binding z-score [14] | PBM binding z-score [15] | PBM binding z-score [16] | PBM binding z-score [17] | PBM binding z-score [18] | PBM binding z-score [19] | PBM binding z-score [20] |
| --- | --- | --- | --- | --- | --- | --- | --- | --- | --- | --- | --- | --- | --- | --- | --- | --- | --- | --- | --- | --- |
| ATCTCTAGGTAAAAGTTCAGTGATTCCCGAGGAT | 0.618 | 1.07 | 1.4 | 0.613 | 0.691 | 4.08 | 7.48 | 7.11 | 7.32 | 8.09 | 2.14 | 3.78 | 1.64 | 0.678 | 1.31 | 1.97 | 1.49 | 1.61 | 0.97 | 2.32 |
| TTACCACGGTGAGCTGAGGTCGTTGATCCAACTC | 0.647 | 0.233 | -0.365 | 0.375 | -1 | 0.798 | -0.279 | 0.206 | -0.397 | -0.177 | -0.205 | 0.363 | -0.296 | -0.157 | -0.455 | 2.07 | 0.241 | 1.07 | -0.639 | 0.544 |
| CAAACTAGGTCAACGGTCAAAGTCGAGCCAACCA | 5.58 | 4.31 | 2.25 | 3.09 | 0.978 | 6.16 | 11 | 9.5 | 8.86 | 11 | 8.71 | 9.01 | 1.94 | 3.3 | 2.91 | 2.17 | 0.267 | 3.71 | 0.962 | 4.51 |
| ATACCAAGGTGATCGTGAGGTCCTTGATACTAAC | 0.569 | -0.0765 | -0.204 | 0.177 | -0.319 | 0.562 | 0.44 | 0.0314 | -0.102 | -0.134 | 0.257 | 0.989 | 0.0116 | -0.0653 | -0.043 | 0.241 | 0.00841 | 0.662 | 0.0164 | 0.729 |
| TCTGCTAGGTGAGTTGGTCAGCTAACGAGCTGCC | -0.433 | -0.56 | -0.902 | -0.937 | -0.888 | -0.304 | -0.825 | 0.406 | 0.873 | 0.748 | 1.24 | 1.52 | 0.145 | -0.743 | -1.59 | -0.323 | -0.828 | -0.314 | -1.28 | 0.429 |
| CCGACTGGGCCAAGGTCATTGATCAGTCAAAGCA | 2.94 | 2.76 | 0.884 | 2.65 | -1.02 | 3.83 | 2.29 | 3 | 0.61 | 2.11 | 2.08 | 2.75 | -1.14 | -0.87 | 2.42 | 3.48 | 0.921 | 3.76 | 0.257 | 3.26 |
| GCATATAGGTCATACAAGGTGAAAGTCCGATTGT | 6.4 | 5.8 | 2.37 | 4.27 | 0.913 | 5.75 | 7.36 | 6.55 | 4.09 | 6.05 | 6.81 | 7.41 | 3.79 | 2.08 | 2.85 | 4.68 | 0.812 | 4.41 | 1.09 | 4.29 |
| CCTAATGGGCCAAGGTCATTGATCAGTCAAAGCA | 3.25 | 3.17 | 1.04 | 2.93 | -0.303 | 3.86 | 2.44 | 3 | 0.651 | 2.34 | 2.35 | 2.59 | -0.175 | -0.521 | 2.49 | 3.83 | 1.87 | 3.77 | 0.774 | 3.59 |
| CCTACTGGCCCAAGGTCATTGATCAGTCAAAGCA | 2.91 | 3.24 | 2 | 3.52 | 0.491 | 3.62 | 0.964 | 2.19 | 0.438 | 1.29 | -0.104 | 1.17 | -0.998 | -0.271 | 2.64 | 3.52 | 1.68 | 3.36 | 0.651 | 3.4 |
| TCATATAGGTAATACAGGTGCAAGTCGGCATCTA | 0.658 | 1.85 | 0.544 | 0.742 | 0.358 | 1.45 | 1.07 | 2.35 | 3.75 | 3.08 | 3.87 | 2.67 | 1.02 | 0.643 | 0.337 | 1.07 | 0.613 | 0.828 | 1.43 | 0.563 |
| ATATCTAGGTTATCGGGTCATTCAGTTTGCGCAT | 3.27 | 3.47 | 2.2 | 3.33 | 1.83 | 4.98 | 6.91 | 6.17 | 4.2 | 6.24 | 7.52 | 7.5 | 1.81 | 3.17 | 3.91 | 3.94 | 8.08 | 3.87 | 2.26 | 2.89 |
| CCTACTGGGCCATTCAGAGGTCATTTATCATATG | 2.65 | 4.36 | 8.31 | 4.14 | 1.15 | 3.75 | 2.29 | 2.85 | 0.841 | 1.78 | 3.98 | 4.38 | 1.61 | 0.342 | 2.27 | 4.91 | 2.24 | 4.44 | 0.704 | 2.79 |
| TCGTGTAGGTTAGTCGGGGCATTCAGCCAACATA | 0.782 | 0.838 | 0.294 | 1.36 | 0.252 | 1.16 | -0.0243 | 1.38 | 2.34 | 1.62 | 2.15 | 1.92 | -0.257 | -0.153 | 0.862 | 0.845 | 0.707 | 0.886 | 0.866 | 0.996 |
| TCATATAGGTAAACAGGTGAACGTCCGTAAGTTA | 1.03 | 1.3 | 0.422 | 1.09 | -0.0806 | 2.56 | 2.7 | 3.48 | 4.2 | 3.9 | 5.34 | 5.19 | 1.47 | 1 | 1.69 | 1.09 | 0.569 | 1.4 | 1.29 | 0.977 |
| GCGACTGGGGCAAAGCAGGTCACCATAAGGTTGG | 0.839 | 1.93 | -0.00602 | 1.53 | -1.06 | 3.18 | 2.77 | 2.65 | 0.521 | 1.7 | 3.8 | 4.81 | 0.568 | -0.842 | 1.51 | 3.05 | -0.164 | 2.96 | -0.0737 | 2.42 |
| CGAATTAGGTCATCCAGGACAGTGAATACATTGA | 4.75 | 3.32 | 0.829 | 2.55 | 0.231 | 5.11 | 7.49 | 6.52 | 3.78 | 6.07 | 8.48 | 8.35 | 3.83 | 2.81 | 2.25 | 2.36 | 1.3 | 2.86 | 1.08 | 4.14 |
| TCTTGTAAATCAACAGGAGGTTAAGAAAGATCGA | 0.826 | 1.32 | 0.389 | 1.1 | 0.0438 | 1.36 | 0.285 | 2.05 | 3.57 | 2.79 | 1.98 | 0.596 | 0.712 | 0.346 | 0.585 | 1.13 | 0.241 | 1.26 | 0.881 | 0.847 |
| TCTAGTTGGTCACGGAGATCACACACGACGGGTA | 0.323 | 0.174 | 0.394 | 0.575 | 0.153 | 0.929 | 1.16 | 2.06 | 2.93 | 2.31 | 2.55 | 2.3 | 0.815 | 0.952 | 0.853 | 0.363 | 0.241 | 0.735 | 0.576 | 1.57 |
| CAAACTAGGTCACCGGAACGTCAAAGTCCGCATG | 4.29 | 3.3 | 0.469 | 2.42 | 0.773 | 5.75 | 8.87 | 7.2 | 4.82 | 6.94 | 8.6 | 8.71 | 3.6 | 1.58 | 2.42 | 1.83 | 0.254 | 2.67 | 0.352 | 4.31 |
